High-throughput results deposited in PubChem by several laboratories.
CYP2C9 inhib: blocks human cytochrome P450 2C9. P11712. CYP2C9 Supersomes, luciferin-H conversion, luminescence. inhibition, % at 5 µM. 96,000 compounds, 20% hits. AID 777;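 active means blocking of liver enzyme CYP2C9 beyond about 50% at 5 µM, limit read from the data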
Target sequence (P11712 whole entry, looked up): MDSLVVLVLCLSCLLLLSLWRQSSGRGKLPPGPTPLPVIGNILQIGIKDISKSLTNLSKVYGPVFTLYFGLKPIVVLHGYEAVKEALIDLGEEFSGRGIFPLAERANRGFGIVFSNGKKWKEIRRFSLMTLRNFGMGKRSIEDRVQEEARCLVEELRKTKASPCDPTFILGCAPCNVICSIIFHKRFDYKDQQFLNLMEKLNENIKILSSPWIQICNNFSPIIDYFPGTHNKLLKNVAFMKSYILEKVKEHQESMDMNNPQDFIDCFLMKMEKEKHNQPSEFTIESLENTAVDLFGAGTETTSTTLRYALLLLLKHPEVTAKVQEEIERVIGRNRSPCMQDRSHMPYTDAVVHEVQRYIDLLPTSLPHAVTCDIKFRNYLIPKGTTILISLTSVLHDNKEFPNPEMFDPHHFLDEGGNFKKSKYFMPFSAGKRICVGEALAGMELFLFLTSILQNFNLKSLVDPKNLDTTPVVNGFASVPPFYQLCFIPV
CYP2C9 activ: activators of human CYP2C9; AID 1024; 96,000 compounds, 1.4% hits; recombinant CYP2C9, luciferin-H conversion, luminescence; hits give high values; factor 1 = untreated enzyme, 0 = blocked; activation factor at 5 µM;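 active means activation factor of 2 or more for CYP2C9 at a 5 µM dose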;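 further: 0 = sulfaphenazole-blocked wells and 1 = vehicle-only wells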
EphB4 ephrin blk: antagonists of human EphB4-ephrin-B2 interaction | 97,000 compounds, 0.15% hits | P54760 | inhibition, % at 7 µM | EphB4 LBD / TNYL-RAW-Alexa532 peptide, fluorescence polarization | AID 720;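 active means inhibition above the screen-wide mean inhibition plus 3 SD, cut at about 15% in these data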;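 further: 0% = DMSO wells and 100% = excess unlabeled TNYL-RAW peptide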
CYP2C19 act: cytochrome P450 2C19 (human) activation. recombinant CYP2C19, luciferin-H EGE luminescence; hits give high values; 0 = fully inhibited enzyme, 1 = untreated enzyme. activation factor at 5 µM. 96,000 tested, under 10 active. AID 1025;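 active means activation factor of at least 2 at 5 µM in the primary screen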;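 further: 0 = wells with 2.5 mM tranylcypromine and 1 = vehicle-only wells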
CYP2C19 inh: inhibitors of human CYP2C19. P33261. 96,000 compounds, 21% hits. AID 778. CYP2C19 Supersomes, luciferin-H EGE luminescence, 30 min. inhibition, % at 5 µM;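 active means CYP2C19 inhibition above a set limit at 5 µM in the primary screen, cut at about 50% in these data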;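 further: plate controls were negative control wells for no effect and 2.5 mM tranylcypromine positive control for full effect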
An asterisk follows results filed as active; / = not tested or not shown. This is a sample that favours compounds with a hit; in the whole collection about 27% have one here.

SMILES	CYP2C9 inhib	CYP2C9 activ	EphB4 ephrin blk	CYP2C19 act	CYP2C19 inh
Cc1c(NCc2nc3ccccc3[nH]2)c(=O)n(-c2ccccc2)n1C	10	0.9	-2	0.6	42
O=C(Nc1nc2c(s1)CCCC2)C1CCCN1C(=O)c1cccs1 (stereo not given)	39	0.6	-2	0.6	42
OC12CCCCC1C(c1ccc3c(c1)OCO3)N(Cc1ccccc1F)CC2 (stereo not given)	95*	0.1	9	0	98*
CCOC(=O)c1sc(NC(=O)c2cc(-c3ccccc3)nc3ccccc23)c(C#N)c1C	49	0.5	11	1	5
CC(=O)Nn1c(COc2ccccc2C)nc2ccccc2c1=O	77*	0.2	13	0.2	76*
O=C(Cc1ccccc1)NCCn1ccc2ccccc21	34	0.7	/	0.2	76*
Cc1cccc(-c2noc(CN(C(=O)CCc3ccccc3)C(C)C)n2)c1	-14	1.1	2	1	4
CCn1cc(C(=O)OCC(=O)OC2CC(C)CCC2C(C)C)c(=O)c2ccc(C)nc21 (stereo not given)	49	0.5	1	0.3	75*
Cc1ccc(/C=C/C(=O)C2C(=O)c3ccccc3C2=O)cc1	99*	0	4	1.1	-6
COC(=O)CSc1nnc(-c2cccs2)n1-c1ccc(Cl)cc1	44	0.6	-8	0.2	81*
O=C(NCc1cccc(F)c1)c1noc2c1CCCC2	8	0.9	/	1	-2
Cc1ccc(NC(=S)NCCO)c(C)c1	-2	1	7	1	5
CC(N=C(NS(=O)(=O)c1ccc(Cl)cc1)c1ccccc1)C(=O)O (stereo not given)	-18	1.2	1	1	-4
Cc1nn(Cc2ccccc2)c2c1C(c1ccncc1)C(C#N)=C(N)O2 (stereo not given)	100*	0	/	0.1	92*
CC(=O)c1cccc(NC(=S)NC(=O)C(C)C)c1	52*	0.5	2	0.6	40
Cc1[nH]n(-c2cccc3ccccc23)c(=O)c1C=Nc1ccc2[nH]c(=O)[nH]c2c1	6	0.9	1	0.9	9
CCOc1ccc2[nH]c(C)c(CN(C)C)c(=O)c2c1	3	1	/	1	-5
CC(=O)Oc1c(Cl)c(N2CCOCC2)c(OC(C)=O)c2ccccc12	26	0.7	/	0.5	52*
CC(C(=O)NC(=O)NC1CCCCC1)N1CCN(c2ccccn2)CC1 (stereo not given)	57*	0.4	-3	0.7	25
C=CCSc1nc(N)c2c(C)c(C)sc2n1	58*	0.4	/	0.1	88*
CS(=O)(=O)N(CC(=O)NCCC1=CCCCC1)c1ccc2c(c1)OCO2	57*	0.4	-7	0.4	62*
CCOC(=O)c1c(C)oc2c(CN3CCN(C)CC3)c(Br)c(OC)c(O)c12	9	0.9	-4	1	3
N#Cc1c(NC(=O)CN2CCN(C(=O)c3ccco3)CC2)sc2c1CCCCC2	22	0.8	/	0.7	26
CCCCCOc1ccc(CN2CCOCC2)cc1Cl	55*	0.4	/	0.2	76*
c1ccc2c(c1)NC(CN1CCOCC1)CO2 (stereo not given)	-9	1.1	4	0.5	53*
SMILES	CYP2C9 inhib	CYP2C9 activ	EphB4 ephrin blk	CYP2C19 act	CYP2C19 inh
Cc1ccc2c(c1)c1c(n2CC(O)Cn2nc(C)c(Br)c2C)C(=O)CCC1 (stereo not given)	7	0.9	6	0.9	11
CC(C)CC(=O)NC(NC(=S)Nc1sc2c(c1C#N)CCCC2)C(Cl)(Cl)Cl (stereo not given)	100*	0	5	0.5	53*
COc1ccc(-c2csc(Nc3cccnc3)n2)cc1OC	22	0.8	-6	0.2	79*
COc1ccc(NC2CC(=O)N(CCc3ccccc3)C2=O)cc1 (stereo not given)	/	/	1	/	/
O=C(Nc1ccc2c(c1)OCCO2)C1CCCN(S(=O)(=O)c2cccc3nsnc23)C1 (stereo not given)	42	0.6	-1	0.7	32
COc1ccc(OCC(=O)Nc2cccc(OC)c2)cc1	-19	1.2	-5	0.3	71*
CCOC(=O)c1sc(NC(=O)CSc2nncs2)c(C(=O)OCC)c1C	10	0.9	-5	1	2
O=C(Nc1cccc(F)c1)c1ccc(S(=O)(=O)N2CCOCC2)cc1	0	1	0	1	-3
Cc1ccccc1NC(=O)CC1(c2ccc(N(C)C)cc2)C(=O)c2ccccc2C1=O	36	0.6	4	0.4	56*
COc1ccc2c(c1OC)C(=O)OC2C1c2c(cc3c(c2OC)OCO3)CCN1C (stereo not given)	89*	0.1	/	0.1	89*
Cc1cc(C(=O)NCc2cc(C(=O)O)oc2C)c(C)o1	1	1	-2	1.1	-6
COc1ccc(C(=O)NC(CO)c2nnc(SCc3ccc(Cl)c(Cl)c3)n2C)cc1 (stereo not given)	29	0.7	-10	0.9	12
COc1ccc(S(=O)(=O)Nc2ccc3c(c2)OCO3)cc1C	36	0.6	0	0	99*
Cc1cc(Cl)cc(C)c1OCCCCN1CCOCC1	0	1	-2	0.5	54*
CCN(C(=O)CN1CCCc2ccccc21)c1c(N)n(Cc2ccccc2)c(=O)[nH]c1=O	-22	1.2	/	0.8	18
Cc1[nH]c2ccccc2c1C1=CN2CCS(=O)(=O)N=C2S1	28	0.7	-10	0.7	29
